The record followed here is PubChem BioAssay AID485270 (The Scripps Research Institute Molecular Screening Center, 2010).

Among all 330,000 compounds or so, about 5,800 (1.8%) were called active. The list comes from a sample in which actives are over-represented; it also holds similar structures and randomly drawn compounds. Unmarked numbers belong to inactive results. Cut-off read from the data, not from the text of the source: active = inhibition mostly above about 38% (no sharp cut-off); inactive = mostly below about 40%.

In the assay the target is Orexin/Hypocretin receptor type 1 (Homo sapiens) (UniProt O43613). Put plainly: blocks the human orexin 1 receptor (AID 485270).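 Note: 0% = agonist challenge alone and 100% = reference antagonist.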 The conditions noted are these: OX1R-expressing cells, FRET antagonist read-out; at 6.6 µM; hits give high values.
Chain of Orexin/Hypocretin receptor type 1 (Homo sapiens) (O43613 whole entry, looked up): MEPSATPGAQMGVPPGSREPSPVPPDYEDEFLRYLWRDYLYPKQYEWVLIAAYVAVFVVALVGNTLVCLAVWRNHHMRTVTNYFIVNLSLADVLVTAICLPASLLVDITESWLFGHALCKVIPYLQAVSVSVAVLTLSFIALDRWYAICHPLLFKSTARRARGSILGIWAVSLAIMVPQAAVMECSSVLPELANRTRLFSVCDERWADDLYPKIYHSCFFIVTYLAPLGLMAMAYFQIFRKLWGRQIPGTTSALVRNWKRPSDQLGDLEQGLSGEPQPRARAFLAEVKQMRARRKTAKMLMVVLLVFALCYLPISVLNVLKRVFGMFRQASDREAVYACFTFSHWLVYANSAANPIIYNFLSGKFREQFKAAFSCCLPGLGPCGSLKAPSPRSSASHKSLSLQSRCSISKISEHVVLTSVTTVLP
In the case of `COc1ccc(CCNC(=O)COC(=O)c2ncc(Cl)c(Cl)c2Cl)cc1OC`, the inhibition (as a rule, the drop in the measured response relative to a control, in per cent) was 9.72%.
In the case of `Cc1ccc(CNC(=O)Cn2cnc3c(NCc4ccccc4)ncnc32)o1`, the inhibition is 13.2%.
Turning to `CN1CCN(CC(=O)Nc2cccc([N+](=O)[O-])c2)CC1`, the inhibition was 28%.
The value for `COc1ccccc1NC(=O)C1CCCN1S(=O)(=O)c1ccc(Cl)cc1` (centres undefined) was 62.4% (active); that for `COc1ccc(Br)cc1CN(C)C(=O)C1CC(=O)N(C2CCCC2)C1` (centres undefined) was 8.23%; that for `CN1CCN(C(=O)c2ccc(-c3ccc(Br)cc3)o2)CC1` was 8.86%.
The value for `CC(C)(C)OC(=O)C[C@@H]1C/C=C\C[C@@H](CC(=O)N[C@H](CO)Cc2ccccc2)C(=O)NCCOC1=O` was 5.83%.
The value for `CN(CCO)S(=O)(=O)c1ccc2c(c1)C(=O)c1cc(S(=O)(=O)N(C)CCO)ccc1-2` was 57.6% (active); that for `COc1ccc(C(=O)COC(=O)C(O)c2ccccc2)c(OC)c1` (centres undefined) was 3.45%.
With `O=C(CSc1ncn[nH]1)Nc1ccc(Br)cc1Br`, the inhibition was 5.47%.
For `O=C(CN1C(=O)NC2(CCCCCCC2)C1=O)NCc1ccc(F)cc1`, the inhibition is 8.6%.
The value for `O=C(COc1ccccc1F)NNC(=O)c1cc(Br)ccc1Cl` was 12.4%; that for `O=C(N/N=C/c1c(Cl)[nH]c2ccccc12)c1sc2ccccc2c1Cl` was 100% (active); that for `CCn1c(Cc2cccs2)nnc1SCC(=O)c1ccc(C)cc1` was 14.7%.
The figure for `COc1ccc(CNC(=O)COC(=O)c2sccc2C)cc1OC` is 3.49%; for `COc1ccc2c(CC(=O)NNC(=O)c3ccccc3F)coc2c1` it is 7.98%; for `COc1ccc2oc(=O)c(C(=O)N3CCCC3)cc2c1` it is 0.49%.
The value for `C[C@H](CO)N1C[C@H](C)[C@H](CN(C)C(=O)Nc2ccc(C(F)(F)F)cc2)Oc2c(NC(=O)c3ccncc3)cccc2C1=O` was 12.5%.
For `COc1ccc(NC(=O)Nc2ccc3c(c2)C(=O)N([C@H](C)CO)C[C@H](C)[C@@H](CN(C)C(=O)Nc2ccc4c(c2)OCO4)O3)cc1`, the inhibition is 8.87%.
The value for `O=C(Cc1c(F)cccc1Cl)Nc1ncc([N+](=O)[O-])s1` was 43.1% (active); that for `COc1ccc(NS(=O)(=O)c2cc(NC(=O)c3ccc(S(=O)(=O)N(C)C)cc3)ccc2N2CCOCC2)cc1` was 6.2%.
The value for `Cc1ccc(C(=O)Nc2ccccc2-c2ccccc2)cc1S(=O)(=O)Nc1ccccc1` was 5.71%; that for `CCc1noc(C)c1C(=O)Nc1nc2ccc(OC)cc2s1` was 25.1%; that for `O=C(COC(=O)C1CCCO1)Nc1nc(-c2ccc(F)cc2)cs1` (centres undefined) was 5.35%.
The figure for `C=CCSc1nsc(NC(=O)Nc2cccc(C(C)=O)c2)n1` is 58.4% (active).
Regarding `C[C@]12c3[nH]c4ccc(Cl)cc4c3CCN1C(=O)[C@@H](CC(=O)NCCCn1ccnc1)C[C@@H]2C(=O)N1CCOCC1`, the inhibition was 14.5%.
For `Cc1nn(-c2ccccc2)nc1C(=O)OCC(=O)N1CCCCC1C` (centres undefined), the inhibition was 8.79%.
The value for `Cc1cc(CNC(=O)c2cccc([N+](=O)[O-])c2)c2ccccc2n1` was 58.6%; that for `Cc1ccc(C)c(N2CCN(S(=O)(=O)c3c(C)[nH]c(C)c3C(=O)N3CCCC3)CC2)c1` was 5.67%; that for `COc1ccccc1-c1nnc(NC(=O)c2ccc3ncsc3c2)o1` was 8.4%.
The value for `COc1ccc(CNC(=O)CNC(=O)c2sc3ccccc3c2Cl)cc1OC` was 18.2%; that for `Nc1nc(COC(=O)CCC(=O)c2ccc(Cl)cc2)nc(Nc2ccccc2)n1` was 37.4% (active); that for `Cc1cc(N2CCCC2)ccc1NC(=O)COc1ccc(Cl)cc1` was 8.39%.
The value for `COc1ccc2oc(=O)c(C(=O)NCc3ccccn3)cc2c1` was 95.3% (active); that for `O=C(NN=Cc1ccc(N2CCOCC2)cc1)c1cc2ccccc2cc1O` was 8.04%.
Turning to `COc1cc(OC)c(S(=O)(=O)Nc2ccccc2C(=O)O)cc1S(=O)(=O)Nc1ccccc1C(=O)O`, the inhibition was 3.5%.
Regarding `O=C(COC(=O)c1ccccn1)NNC(=O)c1ccc([N+](=O)[O-])cc1`, the inhibition is 57.2% (active).
`CC(=O)NC(CC(=O)Nc1ccc(S(=O)(=O)N2CCOCC2)cc1)c1ccccc1` (centres undefined): the inhibition is 6.07%.
The value for `Cc1ccc(S(=O)(=O)N2CCN(c3ncnc4ccccc34)CC2)cc1` was 25.9%; that for `COc1ccc(CCn2c(=N)c(C(=O)NCC3CCCO3)cc3c(=O)n4cccc(C)c4nc32)cc1OC` (centres undefined) was 10.8%.
The value for `CC(OC(=O)c1ccc([N+](=O)[O-])cc1)C(=O)NCC1CCCCC1` (centres undefined) was 18.2%; that for `O=[N+]([O-])c1ccc(NCCCN2CCOCC2)c(Cl)c1` was 10.8%; that for `O=C(O)c1cccc(NC(=S)N/N=C/c2c[nH]c3ccccc23)c1` was 18.9%.
The value for `CSc1nsc(NC(=O)Nc2ccccc2)n1` was 19.6%; that for `O=c1[nH]c(-c2ccccc2)c(-c2ccccc2)[nH]1` was 8.25%; that for `CN1CCN(c2ccc(S(=O)(=O)Nc3ccccc3)cc2[N+](=O)[O-])CC1` was 27.9%.
For the compound `Cc1ccc(C2(C)NC(=O)N(CC(=O)N3CC(=O)Nc4ccccc43)C2=O)cc1` (centres undefined), the inhibition was 2.94%.
The figure for `O=C(Nc1ccc2ccccc2c1)Nc1ccc2snnc2c1` is 60.2% (active).
The figure for `COc1cccc(NC(=O)C2c3cc(OC)c(OC)cc3C(=O)N(C)C2c2cccnc2)c1` (centres undefined) is 10.3%; for `Cc1ccc(C(=O)NNC(=O)CSc2nnc3ccccn23)cc1` it is 0.4%; for `CSc1ccc(/C=N/NC(=O)c2cccc(Cl)c2)cc1` it is 44.4% (active).
The figure for `Cc1ccc(NC(=O)C2CCC(C(C)(C)C)CC2)cc1S(=O)(=O)N1CCOCC1` (centres undefined) is 13.3%; for `O=C(Nc1nccs1)C1CCCN1S(=O)(=O)c1cccc2cccnc12` (centres undefined) it is 47.1% (active); for `CC(NC(=O)COC(=O)c1ccc2ccccc2n1)c1ccccc1` (centres undefined) it is 15.5%.
